Results taken from PubChem BioAssay AID588342 (National Center for Advancing Translational Sciences (NCATS), 2011).
Out of some 360,000 compounds screened, about 25,000 (6.9%) were called active. Where a call stands in place of a potency, no number is given. Inconclusive results (about 9%) are left out. The call rests on the fitted dose curve; in most records, active means well fitted inhibition curve with a large enough effect; inconclusive means small, poorly fitted or top-dose-only effect; inactive means flat fitted curve, though single readings scatter. Only a selection was taken, and actives are over-represented in it overall.

What follows are compounds tested against Luciferin 4-monooxygenase (Photinus pyralis) (UniProt P08659) (assay: qHTS profiling assay for firefly luciferase inhibitor/activator using purifed enzyme and Km concentrations of substrates (counterscreen for miR-21 project)). Conditions: purified FLuc, luminescence inhibition; series mostly up to 57.5 µM.
In short: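 Purified P. pyralis luciferase, 10 nM final, with Km-level 10 uM D-luciferin and 10 uM ATP in 50 mM Tris acetate pH 7.5, 10 mM Mg acetate, 0.01% Tween-20, 0.05% BSA; 6-point qHTS titration about 60 µM downward; luminescence read.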
Further: nearly all actives have a fitted effect of over 55% in size.
Potency means the concentration at half of the fitted maximal effect.

Luciferin 4-monooxygenase (Photinus pyralis), sequence (P08659 whole entry, looked up): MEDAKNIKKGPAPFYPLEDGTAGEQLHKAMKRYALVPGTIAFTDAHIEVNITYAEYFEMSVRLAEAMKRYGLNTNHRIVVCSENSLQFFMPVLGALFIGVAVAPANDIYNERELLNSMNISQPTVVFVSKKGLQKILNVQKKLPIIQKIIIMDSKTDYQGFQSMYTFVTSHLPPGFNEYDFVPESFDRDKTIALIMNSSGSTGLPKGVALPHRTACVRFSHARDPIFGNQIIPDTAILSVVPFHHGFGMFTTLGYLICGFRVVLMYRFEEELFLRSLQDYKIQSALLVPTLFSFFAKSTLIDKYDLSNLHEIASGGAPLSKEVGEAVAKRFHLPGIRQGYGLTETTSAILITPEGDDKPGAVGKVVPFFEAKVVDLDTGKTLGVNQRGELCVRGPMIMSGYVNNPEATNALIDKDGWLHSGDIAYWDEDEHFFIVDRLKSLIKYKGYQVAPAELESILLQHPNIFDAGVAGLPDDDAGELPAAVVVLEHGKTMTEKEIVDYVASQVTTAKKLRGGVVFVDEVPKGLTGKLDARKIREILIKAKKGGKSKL

| Compound | Potency |
| --- | --- |
| Cc1ccc(NC(=O)COc2ccc(/C=C3/NC(=O)NC3=O)cc2)cc1 | inactive |
| CCC(=O)N1N=C(c2ccc(OC)cc2)CC1c1cn(-c2ccccc2)nc1-c1cccs1 (stereo not given) | inactive |
| Cc1cccc(C)c1-n1c(C)cc(/C=C2\C(=O)NN(c3ccccc3)C2=O)c1C | 3.38 µM (active) |
| CC12CCC(C(=O)N3CCN(c4ncccn4)CC3)(c3nc4ccccc4nc31)C2(C)C (stereo not given) | inactive |
| CCCCc1nn2c(=O)cc(COC(=O)c3ccccc3NC(=O)C(C)(C)C)nc2s1 | inactive |
| CCN(CCCNC(=O)CSc1cc(=O)n(C)c2cc(Cl)ccc12)c1cccc(C)c1 | inactive |
| CC(C)CNC(=O)C(=O)NCc1ccccc1 | inactive |
| CC1CCc2sc(C(=O)NCC(c3ccco3)N3CCCCC3)cc2C1 (stereo not given) | inactive |
| COc1ccccc1NC(=O)/C=C/C(N)=O | inactive |
| CC(=NCc1ccco1)c1c(C(F)(F)F)[nH]n(-c2nc3ccccc3s2)c1=O | 7.57 µM (active) |
| CCOC(=O)c1c(NC(=O)c2ccc(N3CCOCC3)c([N+](=O)[O-])c2)sc(C)c1C | inactive |
| Cn1c2cc(B(O)O)sc2c2cnn(Cc3ccccc3F)c(=O)c21 | inactive |
| O=C(CNCCC1=CCCCC1)Nc1ccccc1N1CCCCCC1 | inactive |
| O=C(NNS(=O)(=O)c1ccc(F)cc1)c1cnccn1 | inactive |
| COC(=O)c1ccc(CSc2ccc(S(=O)(=O)N3CCCCC3)cn2)cc1 | inactive |
| O=C(CCCn1c(=O)c2cccn2c2cccnc21)NCc1ccc(F)cc1 | inactive |
| COC(=O)c1sc2ncccc2c1-n1c(C)ccc1C | inactive |
| CCCNC(=O)c1ccc(Cn2c(SCC(N)=O)nc3ccccc3c2=O)cc1 | inactive |
| Cc1ccc(C)c2sc(NC(=O)c3ccc(S(=O)(=O)N4CCCC4)cc3)nc12 | inactive |
| Cc1ccc(-c2noc(CSc3nnc(-c4ccncc4)n3-c3ccc(F)cc3)n2)cc1 | inactive |
| CCC(=O)Nc1ccc2c(c1)nc(CCN1CCN(c3ccccn3)CC1)n2C | inactive |
| CSc1ccccc1C(=O)Nc1cccc(C(C)=O)c1 | inactive |
| CC(C)c1ccc(Cn2c(COc3ccccc3)nc3ccccc32)cc1 | 19 µM (active) |
| CC(=O)Oc1ccc2c(C)c(CC(C)O)c(=O)oc2c1 (stereo not given) | inactive |
| CC(=O)c1ccc(S(=O)(=O)Nc2ccc(-c3ccc4nncn4n3)cc2)cc1 | inactive |
| COc1cccc2[nH]c(C(=O)NCCc3ccccc3)cc12 | 23.9 µM (active) |
| Cc1ccc(CSc2nc(-c3ccccc3)c(C#N)c(=O)[nH]2)cc1 | inactive |

| Compound | Potency |
| --- | --- |
| CCc1c(C)nc2cc(-c3cccs3)[nH]n2c1=O | 16.9 µM (active) |
| COc1cccc(C(=O)NNS(=O)(=O)c2ccc(F)cc2)c1 | inactive |
| CCc1nc2ccccc2c(C(=O)OC2CCCCC2=O)c1C (stereo not given) | inactive |
| O=C(OCC(=O)N1CCCC1)c1ccco1 | inactive |
| COC(=O)c1ccc(OC(=O)c2cnccn2)cc1 | inactive |
| CC1=Nc2cc(C(=O)N3CCC(C)CC3)ccc2Sc2ccc(Cl)cc21 | inactive |
| COc1ccc2cc(C(=O)C3CCCN(C(=O)c4sc(C)nc4C)C3)ccc2c1 (stereo not given) | inactive |
| COC(=O)C(NS(=O)(=O)c1ccc(F)cc1)c1ccccc1 (stereo not given) | inactive |
| COC(=O)c1ccc(-c2nc3cc(NC(C)=O)ccc3o2)cc1 | inactive |
| Cc1cc(NC(=O)CN2CCCC(C)C2)n(-c2nc3ccccc3s2)n1 (stereo not given) | inactive |
| CC1=C(C(=O)N2CCN(c3cccc(C(F)(F)F)c3)CC2)C2(CCCCC2)OC1=O | inactive |
| O=C(c1cccc(Br)c1)N1CCN(C2=NS(=O)(=O)c3ccccc32)CC1 | inactive |
| Cc1ccc(-n2ncc3c(N4CCC(C(N)=O)CC4)ncnc32)cc1 | 12 µM (active) |
| Fc1ccc(Nc2nc(SCc3ccccc3Cl)nc3ccccc23)cc1 | inactive |
| O=C(Nc1sc2c(c1-c1nc3ccccc3[nH]1)CCCC2)C1CC1 | inactive |
| COc1ccc(C(=O)N2CCCN(C)CC2)c(OC)c1 | inactive |
| CCc1nc2sc3c(Cl)ncnc3c2c2c1CCCC2 | inactive |
| C/C(=C\C(=O)c1ccc(Br)cc1)N1CCCCC1 | 15.1 µM (active) |
| COc1ccccc1C(=O)Nc1c(C(=O)Nc2ccc(C)cc2)oc2ccccc12 | inactive |
| CCOc1ccc(Nc2nc(Cl)nc(N3CCN(c4ccc(OC)cc4)CC3)n2)cc1 | inactive |
| CC(=O)NCc1ccc(-c2csc(NC(=O)CCCc3nc4ccccc4c(=O)[nH]3)n2)cc1 | inactive |
| COc1ccccc1N1CCN(C(=O)C2CCN(S(=O)(=O)c3c(C)noc3/C=C/c3ccc(C)cc3)CC2)CC1 | inactive |
| S=C(NNC(=S)NC1CC2C=CC1C2)NC1CC2C=CC1C2 (stereo not given) | inactive |
| COc1ccc(NC(=O)ON=C2c3ccccc3-c3ccccc32)cc1 | 21.3 µM (active) |
| COc1ccc(C(=O)c2oc3ccccc3c2NC(=O)COc2cccc(C)c2)cc1 | inactive |
| COc1ccc(OC)c(S(=O)(=O)Nc2cccc(-c3ccc4nncn4n3)c2)c1 | inactive |
| CCOC(=O)c1cccnc1NC(=O)c1ccncc1 | inactive |

| Compound | Potency |
| --- | --- |
| CCOc1cc(NC(=S)NCCCOC)c(OCC)cc1NC(=O)c1ccco1 | inactive |
| Cc1ccc2c(c1)c1ncn(Cc3ccc(F)cc3)c(=O)c1n2C | inactive |
| CCc1noc(C)c1C(=O)N1CCN(S(=O)(=O)c2cccc(C(F)(F)F)c2)CC1 | inactive |
| COc1cc(C(=O)N2CCN(C(=O)COc3cccc(C)c3)CC2)cc(OC)c1OC | inactive |
| CCn1cc(C(=O)N2CCN(c3cc(Cl)ccc3C)CC2)c(=O)c2cc(S(=O)(=O)N3CCCC3)ccc21 | inactive |
| Cc1n[nH]c(=O)nc1N/N=C/c1cccs1 | inactive |
| O=C1c2ccccc2NC(c2ccc(-c3cccc(Cl)c3)o2)N1O (stereo not given) | 10.7 µM (active) |
| S=C(NCc1ccco1)Nc1ccc2c(c1)OCCO2 | 15.1 µM (active) |
| COc1cccc(NC(=O)N2CCCC2C(=O)NC2CCCCC2)c1 (stereo not given) | inactive |
| Brc1ccc(-c2csc(N/N=C/c3ccc4c(c3)OCO4)n2)cc1 | inactive |
| O=C(/C=C/c1cnc2ccccc2n1)NC1CCCCCC1 | 13.5 µM (active) |
| CC(=O)Nc1ccc(NC(=O)CSc2nnnn2C2CCCCC2)cc1 | inactive |
| Cc1ccc(F)cc1NC(=O)c1ccc2c(c1)OCO2 | inactive |
| COC(=O)c1cnc(Nc2cc(C)ccc2OC)c2ccccc12 | inactive |
| COC(=O)c1cc2occc2n1Cc1nc(-c2ccc(C)cc2)oc1C | inactive |
| CCOc1ccc(CNC(=O)c2cc(-c3ccc(Cl)s3)nc3ccccc23)cc1 | inactive |
| Cn1cccc1/C=N/NC(=O)c1ccc(OC(F)(F)C(F)F)cc1 | 12 µM (active) |
| Cn1c(=O)c2c(nc(SCC(=O)Nc3ccc(F)cc3)n2Cc2ccccc2)n(C)c1=O | inactive |
| O=C(CN1CCN(S(=O)(=O)c2cccc(Cl)c2)CC1)N1CCCCC1 | inactive |
| Cn1c(=O)c(=O)n(C)c2cc(NC(=O)c3ccccc3Br)ccc21 | inactive |
| Oc1ccc2ccccc2c1C=Nc1ccccc1 | 16.9 µM (active) |
| COCCNC(=O)NC(=O)COC(=O)C1(c2ccc(Cl)cc2)CC1 | inactive |
| COc1cc(/C=N\NC(=O)c2nonc2N)c(OC)cc1Br | inactive |
| C[C@H](NC(=O)NCCc1ccccc1)C(=O)O | inactive |
| O=C(CSc1cccc[n+]1[O-])c1ccc(Cl)cc1 | inactive |
| CC(=O)Nc1ccc(S(=O)(=O)N2CCn3cccc3C2C)cc1 (stereo not given) | inactive |
| Cc1cccc(N2C(=O)CC(SC(N)=Nc3ccccc3)C2=O)c1 (stereo not given) | inactive |

| Compound | Potency |
| --- | --- |
| COc1ccc(NC(=O)c2ccc3nc(CCc4ccccc4)oc3c2)c(OC)c1 | inactive |
| O=C(CNS(=O)(=O)c1ccc2c(c1)OCCCO2)N1CCN(c2ccc(F)cc2)CC1 | inactive |
| CCOC(=O)c1ccc(NC(=O)C2CC(=O)N(c3ccc(C(C)C)cc3)C2)cc1 (stereo not given) | inactive |
| O=c1c2cc(Br)ccc2nc(-c2cccc(Cl)c2)n1O | inactive |
| CCN(CCCNC(=O)c1c(C)oc2ncn(CC(C)C)c(=O)c12)Cc1ccccc1 | inactive |
| COc1ccc(NC(=O)CCC(=O)Nc2cc(OC)c(NC(=O)c3ccco3)cc2OC)c(OC)c1 | inactive |
| CCOC(=O)c1c(C)[nH]c(C)c1S(=O)(=O)N1CCC(C(=O)Nc2ccc(C)c(Cl)c2)CC1 | inactive |
| Cc1ccc(-n2c(C)cc(/C=C(\C#N)C(=O)NCC3CCCO3)c2C)cc1 (stereo not given) | 0.675 µM (active) |
| Cn1c(=O)n(C)c2cc(C(=O)Nc3ccc(Br)cc3)ccc21 | 15.1 µM (active) |
| N#Cc1ccc(OCc2nnc(-c3ccc([N+](=O)[O-])cc3)o2)cc1 | inactive |
| CC1CCCN(c2csc3ccc(F)cc3c2=O)C1 (stereo not given) | 6.01 µM (active) |
| CC(C)c1ccc(/C=C2\NC(=O)NC2=O)cc1 | 21.3 µM (active) |
| CCN(CC)S(=O)(=O)c1ccc(-c2cn3ccc(C)cc3n2)cc1 | 2.39 µM (active) |
| COc1ccccc1CNC(=O)CCn1c(=O)c2ccccc2n(CC(=O)Nc2ccc(Br)cc2F)c1=O | inactive |
| COCCCNc1nc2c(-c3cccc(C)c3)nnn2c2ccc(Cl)cc12 | inactive |
| O=C(CN1C(=O)CSc2ncccc21)N1CCOCC1 | inactive |
| COc1ccccc1CCNC(=O)c1cccn1-c1nnc(N2CCCCC2)s1 | inactive |
| CCN(C(=O)CSc1ncn[nH]1)c1cccc2ccccc12 | inactive |
| C/C(=N\NC(=O)c1cccnc1)c1ccc(-c2ccccc2)cc1 | inactive |
| CCOC(=O)N1CCC(NC(=O)c2cnn3ccccc23)CC1 | inactive |
| C/C(N)=C(/C#N)C(=O)COC(=O)c1cc(-c2ccc(C)cc2)nc2ccccc12 | 9.53 µM (active) |
| COc1ccc(Nc2ncnc3sc(C)cc23)cc1 | 16.9 µM (active) |
| Cc1nn2c(=O)cc(COC(=O)c3cccc(NC(=O)COc4ccccc4Cl)c3)nc2s1 | 3.01 µM (active) |
| Cc1cc(=O)oc(C)c1C(=O)NC1CC(C)(C)NC(C)(C)C1 | inactive |
